Unmarked numbers belong to inactive results. Records with an inconclusive call do not appear. Active and inactive are the calls of the source. Unless noted, calls follow the shape of the dose curve; as a rule, active = well fitted curve in the direction sought with a large enough effect; inconclusive = small, poorly fitted or top-dose-only effect, or another doubt; inactive = no such curve, though single readings can be large; an effect the other way counts as inactive or inconclusive.

Experiment [1] has as its system MKL-2. Kind of experiment: qHTS assay to identify novel small-molecules to repurpose for Merkel cell carcinoma treatment (AID 1296009). Also: nearly all actives have a fitted effect of over 60% in size. Also: potency is read from the fitted curve at half-maximal effect. To be noted: MCC and control cell lines, CellTiter-Glo viability, 72 h; series mostly up to 46 µM. An outline of the steps:
(§1)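 Cells were treated for 72 hr at 37 degree celsius with compounds in 8- or 11-point dose response. Viability was read by CellTiter-Glo luminescence, normalized to no-cell (cytotoxicity) and DMSO controls.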

For experiment [2], the system named is NIH3T3. The experiment is described as above. The settings on record: MCC and control cell lines, CellTiter-Glo viability, 72 h; series mostly up to 44.8 µM. In short, it runs like this: as §1
Experiment [3] concerns UISO. Described as above. The settings on record: MCC and control cell lines, CellTiter-Glo viability, 72 h; series mostly up to 46 µM. In short, it runs like this:
as §1

Experiment [4] has as its system WaGa. The description is as above. To be noted: MCC and control cell lines, CellTiter-Glo viability, 72 h; series mostly up to 46 µM. An outline of the steps: as §1
The subject of experiment [5] is C33A. Kind of experiment: Primary qHTS to identify gynecologic anti-cancer compounds using libraries of approved drugs and bioactive compounds (AID 1345084). Also: % is scaled to controls: 0 for no effect and ±100 for the full control effect; nearly all actives have a fitted effect of over 55% in size. The settings on record: Gynecologic cancer cell panel viability, ATPlite luminescence, 48 h; series mostly up to 57.5 µM. In short, it runs like this: (§2)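 Luminescence from the ATPlite ATP-monitoring reagent indicates viable cell number; lower signal means cytotoxicity. Cells received compound 16 h after seeding and were exposed for 48 h across five concentrations.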

The test system of experiment [6] is CAOV3. The experiment is described as above. To be noted: Gynecologic cancer cell panel viability, ATPlite luminescence, 48 h; series mostly up to 57.5 µM. An outline of the steps:
as §2

Experiment [7] concerns CASKI. The experiment is described as above. To be noted: Gynecologic cancer cell panel viability, ATPlite luminescence, 48 h; series mostly up to 57.5 µM. In short, it runs like this: as §2
Experiment [8] concerns Es-2. Described as above. The settings on record: Gynecologic cancer cell panel viability, ATPlite luminescence, 48 h; series mostly up to 57.5 µM. An outline of the steps:
as §2

The test system of experiment [9] is HeLa. The experiment is described as above. The settings on record: Gynecologic cancer cell panel viability, ATPlite luminescence, 48 h; series mostly up to 57.5 µM. In short, it runs like this:
as §2

For experiment [10], the system named is Hek293T. The experiment is described as above. The settings on record: Gynecologic cancer cell panel viability, ATPlite luminescence, 48 h, control line for the selectivity index; series mostly up to 57.5 µM. In short, it runs like this: as §2
The subject of experiment [11] is JEG-3. The description is as above. The settings on record: Gynecologic cancer cell panel viability, ATPlite luminescence, 48 h; series mostly up to 57.5 µM. An outline of the steps: as §2
Experiment [12] deals with OV90. Described as above. To be noted: Gynecologic cancer cell panel viability, ATPlite luminescence, 48 h; series mostly up to 57.5 µM. An outline of the steps: as §2
In experiment [13] the test system is PA-1. Described as above. To be noted: Gynecologic cancer cell panel viability, ATPlite luminescence, 48 h; series mostly up to 57.5 µM. An outline of the steps:
as §2

Experiment [14] deals with SKOV3. Described as above. To be noted: Gynecologic cancer cell panel viability, ATPlite luminescence, 48 h; series mostly up to 57.5 µM. In short, it runs like this:
as §2

Experiment [15] has as its system Tov-21-G. Described as above. The settings on record: Gynecologic cancer cell panel viability, ATPlite luminescence, 48 h; series mostly up to 57.5 µM. An outline of the steps:
as §2

Experiment [16] has as its system Tov112D. The experiment is described as above. The settings on record: Gynecologic cancer cell panel viability, ATPlite luminescence, 48 h; series mostly up to 57.5 µM. In short, it runs like this: as §2
Experiment [17] in a line: Drug repurposing screens with cells derived from glioblastoma tumor samples (AID 1345199). Also: nearly all actives have a fitted effect of over 40% in size. Also: potency is read from the fitted curve at half-maximal effect. As to activity, negative = cell killing: % is scaled to controls: 0 for no effect and ±100 for the full control effect. The settings on record: GBM patient neurospheres viability, ATP luminescence, 48 h. In short, it runs like this:
(§3)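 Four patient lines of CD133+ GBM neurospheres were screened at several concentrations; hits were retested in those lines plus three slower-growing GBM lines, using 48-hour treatment and ATP-based viability.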

The test system of experiment [18] is astro. The description is as above. The settings on record: viability, ATP luminescence, 48 h; series mostly up to 45.9 µM. In short, it runs like this: as §3
Experiment [19] deals with Nuclear receptor subfamily 1 group I member 2 (Rattus norvegicus) (UniProt Q9R1A7). Nature of the experiment: qHTS assay for small molecule activators of the rat pregnane X receptor (rPXR) signaling pathway (AID 651751; call rule not given here; also: 0% is about no effect). The settings on record: rPXR reporter cells, luciferase (One-Glo), 24 h.
[20] abbreviates: at 45.9 µM (top of the series), tumour line B.
The mark [21] stands for this setting: at 45.9 µM (top of the series), tumour line D.
[22] abbreviates: at 46.1 µM (top of the series), tumour line C.

Sequence of Nuclear receptor subfamily 1 group I member 2 (Rattus norvegicus) (Q9R1A7 whole entry, looked up): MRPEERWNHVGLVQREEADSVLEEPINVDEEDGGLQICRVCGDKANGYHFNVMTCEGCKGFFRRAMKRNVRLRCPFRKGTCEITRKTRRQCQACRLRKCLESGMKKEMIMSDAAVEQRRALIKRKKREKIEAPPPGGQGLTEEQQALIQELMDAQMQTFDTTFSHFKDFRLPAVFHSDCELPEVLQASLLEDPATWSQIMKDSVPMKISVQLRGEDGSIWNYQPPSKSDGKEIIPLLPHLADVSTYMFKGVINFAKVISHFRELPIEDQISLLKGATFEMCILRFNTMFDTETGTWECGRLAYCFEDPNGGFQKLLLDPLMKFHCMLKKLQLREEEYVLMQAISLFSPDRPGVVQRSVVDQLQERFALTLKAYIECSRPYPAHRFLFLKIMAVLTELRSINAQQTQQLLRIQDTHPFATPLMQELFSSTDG

With `COc1ccccc1OCC(O)CN1CCN(CC(=O)Nc2c(C)cccc2C)CC1` (configuration not stated), the Potency entry in experiment [1], in [3], in experiment [4], in [5], in [6] and in experiment [7] was “inactive” in each case. The Potency result in experiment [8], in experiment [9], in experiment [10], in [11], in [12] and in [13] was “inactive” throughout. Further, the Potency entry in [14], in experiment [15], in experiment [16] and in experiment [18] was “inactive” each time. Also, the result in experiment [2] was inactive. In addition, the activity, negative = cell killing in [17] (setting [20]) was -2.09%; in experiment [17] (setting [21]) it was -4.68%; in experiment [17] (setting [22]) it was -16.2%.
With `CCC1(C)CC(=O)NC1=O` (configuration not stated), the Potency result in experiment [1], in experiment [3], in experiment [4], in [5], in experiment [6] and in [7] was “inactive” each time. Moreover, the Potency result in experiment [8], in experiment [9], in experiment [10], in [11], in experiment [13] and in experiment [14] was “inactive” each time. The Potency entry in experiment [15] and in [16] was “inactive” in each case. In experiment [2], the outcome was inactive. Besides, the activity, negative = cell killing in experiment [17] (setting [20]) was -5.39%; in [17] (setting [21]), -6.6%; in experiment [17] (at 46 µM (top of the series), tumour line A), -18.2%; in experiment [17] (setting [22]), -11.1%.
Take `Nc1c2c(nc3ccccc13)CCCC2`: the Potency entry in experiment [1], in experiment [3], in [4], in experiment [5], in experiment [6] and in experiment [7] was “inactive” throughout. Moreover, the Potency entry in experiment [8], in experiment [9], in experiment [10], in experiment [11], in [12] and in experiment [13] was “inactive” each time. In addition, the Potency result in experiment [15], in [16] and in [18] was “inactive” throughout. The call in [2] was inactive. Besides, the activity, negative = cell killing is 1.31% in experiment [17] (setting [20]) and -23.5% in experiment [17] (setting [22]). In [17] (tumour line A), the Potency is 20 µM (active). In addition, in experiment [19], the max response was 4.58%.
As for `CCOC(=O)C(C)(C)Oc1ccc(Cl)cc1`, the Potency result in experiment [1], in experiment [3], in [4], in [5], in [6] and in [7] was “inactive” each time. The Potency entry in experiment [8], in experiment [9], in experiment [10], in [11], in experiment [12] and in [13] was “inactive” throughout. The Potency result in [14], in experiment [15], in [16] and in [18] was “inactive” throughout. Moreover, in experiment [2], the call was inactive. Besides, the activity, negative = cell killing was -9.66% in experiment [17] (setting [20]), -5.13% in experiment [17] (setting [21]) and 5.62% in experiment [17] (setting [22]). Besides, in experiment [19], the max response was 2.24%.
On to `CN1CCC(=C2c3ccccc3CC(=O)c3sccc32)CC1`, for which the Potency in experiment [1] is 9.44 µM (active); in experiment [4] it was 29.9 µM (active); in experiment [17] (tumour line A), 14.1 µM (active); in experiment [17] (tumour line D) it was 12.6 µM (active). Moreover, the call in [2] was inactive. Besides, the Potency entry in experiment [3], in experiment [5], in experiment [7], in experiment [8], in experiment [9] and in [10] was “inactive” throughout. Further, the Potency result in experiment [11], in experiment [12], in experiment [13], in experiment [14], in experiment [15] and in experiment [16] was “inactive” in each case. Further, in experiment [17] (setting [22]), the activity, negative = cell killing was -13.4%.
Take `O=C(CCCN1CCC(O)(c2ccc(Cl)cc2)CC1)c1ccc(F)cc1`: the Potency entry in experiment [1], in experiment [3], in [4], in experiment [5], in experiment [7] and in experiment [8] was “inactive” each time. Moreover, the Potency result in [9], in experiment [10], in experiment [11] and in experiment [16] was “inactive” in each case. For the same compound, the call in experiment [2] was inactive. For the same compound, in experiment [17] (setting [22]), the activity, negative = cell killing was -10.7%. The values for the Potency in experiment [17] (tumour line A) and in [17] (tumour line D) were 11.2 µM (active) and 15.8 µM (active), respectively.
